Assay results reported in PubChem BioAssay.
Active and inactive are the calls of the source.

assay: CREB reporter modulators without forskolin, primary screen, cell-based, PC12, CRE-LacZ reporter, unstimulated (AID 1145); settings: no forskolin, luminescence, 4.5 h, higher = more signal, called active from +8 up or from −8 down

z-score, inactive:
COc1ccc([C@H]2C[C@H]3C(Br)=C[C@@H]2C(=O)[C@]32CO2)cc1 2.85, C=CCOC(=O)[C@@H]1[C@H]2C(=O)O[C@H](c3ccccc3)[C@H](c3ccccc3)N2[C@H](c2ccc(OCCOC(=O)[C@@H]3C[C@@H]4C(=O)N[C@@H](Cc5ccccc5)C(=O)N4[C@@H]3c3ccc(O)cc3)cc2)[C@@]12C(=O)Nc1ccc(I)cc12 -0.537, O=C1OCC=C[C@H]2OC34C=CCN(c5ccc6ccccc6c5)C(=O)[C@H]3N(CCCCCCO)C(=O)[C@@H]4[C@@H]12 (stereo partly specified) 0.471, [N-]=[N+]=Nc1ccccc1C[C@]1(C(N)=O)N=C(c2ccc(OCCCO)cc2)O[C@H]1c1ccccc1 1.31, O=C1OCCC/C=C\[C@H]2OC34C=CCN(Cn5nnc6ccccc65)C(=O)[C@H]3N(CCO)C(=O)[C@@H]4C12 (stereo partly specified) -1.58, COc1cc2c(cc1OC)CN(C(=O)[C@H]1[C@@H]3C(=O)O[C@@H](c4ccccc4)[C@@H](c4ccccc4)N3[C@@H](c3ccc(O)cc3)[C@]13C(=O)Nc1ccc(C#CC4=CCCCC4)cc13)CC2 -0.375, Cc1ccc(S[C@]2(C(=O)NCC(C)C)CC(=O)N(Cc3cc(C(F)(F)F)cc(C(F)(F)F)c3)[C@@H]2c2ccc(CO)cc2I)cc1 0.441, CCCC[C@@H]1C[C@H]1[C@@H](NC(=O)c1ccco1)c1ccc(C(=O)OC)cc1 0.0075, CC(=O)N1Cc2ccccc2C[C@@]2(COC(c3ccc(OCCCO)cc3)=N2)C1=O 1.82

z-score, active:
O=C1O[C@H](c2ccccc2)[C@H](c2ccccc2)N2[C@H]1[C@@H](C(=O)O)[C@]1(C(=O)Nc3ccc(C#CC4=CCCCC4)cc31)[C@H]2c1ccccc1OCCO 17.1

assay: CREB reporter modulators under forskolin, primary screen, cell-based, PC12, CRE-LacZ reporter, forskolin-stimulated (AID 1146); settings: luminescence, 4.5 h, higher = more signal, called active from +8 up or from −8 down;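 note: PC12 cells with 6xCRE LacZ reporter stimulated by forskolin 10 µM; beta-galactosidase reporter signal reflecting CREB driven transcription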

z-score, inactive:
C[N+](C)(C)CCCCNC(=O)[C@H]1C[C@H]2C(=O)N[C@@H](Cc3ccccc3)C(=O)N2[C@H]1c1ccc(O)cc1 0.465, [N-]=[N+]=NCc1ccccc1C[C@]1(C(=O)N2CCOCC2)N=C(c2ccc(OCCCO)cc2)O[C@H]1c1ccccc1N=[N+]=[N-] -1.86, CC(=O)NCCCC[C@@H]1NC(=O)[C@@H]2C[C@H](C(=O)NCCCCN(C)C)[C@H](c3cccc(OCCO)c3)N2C1=O -0.874, COc1ccc(C(O)C2C=CC3C(=O)N(c4ccccc4)C(=O)C3N2Nc2ccc(C(C)C)cc2)cc1OCc1ccccc1 (stereo unspecified) -0.465, [N-]=[N+]=Nc1ccccc1[C@H]1OC(c2ccc(OCCCO)cc2)=N[C@@]1(Cc1ccccc1)C(=O)O -1.38, O=C(NCc1ccccc1)[C@@]1(Cc2ccccc2)N=C(c2ccc(OCCCO)cc2)O[C@H]1c1ccccc1 -0.413, CCOC1=C2C(CN(S(=O)(=O)c3ccc(C)cc3)C2c2ccc(C)cc2)C2C(=O)N(c3ccccc3)C(=O)C2C1 (stereo unspecified) 0.804, CCOC(=O)C[C@H]1[C@H](OC(=O)c2ccc(C(=O)c3ccccc3)cc2)[C@@H](NC(=O)c2ccc(-c3ccccc3)cc2)c2cc(OCCCO)ccc2N1C(=O)c1ccccc1 -0.254, COCCOC(=O)N1C(=O)[C@@]2(c3cc(C#Cc4ccc(OC)cc4)ccc31)[C@H](c1ccc(O)cc1)N1[C@H](c3ccccc3)[C@H](c3ccccc3)OC(=O)[C@H]1[C@@H]2C(=O)NC[C@H](O)c1ccccc1 0.7, COc1ccc(C(=O)O[C@H]2CC[C@]3(C)C4=C(CCC3C2(C)C)[C@]2(C)CC[C@H]([C@H](C)CCCC(C)C)[C@@]2(C)CC4)cc1 (stereo partly specified) -0.634, COc1ccc(C(=O)Nc2ccc(CN3C(=O)[C@@]4(O[C@@H](CCn5cc([C@H](O)c6ccccc6)nn5)[C@H]([Si](C)(C)c5ccc(OC)cc5)[C@H]4C)c4ccccc43)cc2)cc1 -1.04, O=C1c2ccccc2[C@@]2(Cc3ccccc3N(CCN3CCOCC3)C2=O)[C@H](c2ccc(CO)cc2)N1Cc1ccccc1 -0.297, CC[C@@H]1C=C(C(=O)O)[C@H](c2ccco2)N1S(=O)(=O)c1ccc(C)cc1 1.1, O=C1OCCC/C=C\[C@H]2OC34C=CCN(CCN5CCOCC5)C(=O)[C@H]3N(CCCO)C(=O)[C@@H]4C12 (stereo partly specified) -0.947, COC(=O)[C@@]1(Cc2ccccc2)[C@H]2c3cc(C(=O)N4CCCC4)n(Cc4nc5ccccc5[nH]4)c3C[C@H]2CN1C(=O)c1ccccc1 1.46, CC(C)c1ccc(NN2C(C(O)C(c3ccccc3)c3ccccc3)C=CC3C(=O)N(c4ccccc4)C(=O)C32)cc1 (stereo unspecified) 1.3, C#CCN(Cc1ccccc1Br)C(/C=C/c1ccccc1)CO (stereo unspecified) -1.04, O=C1C2C=CC(C(O)c3c(F)cccc3Cl)N(Nc3ccccc3)C2C(=O)N1c1ccccc1 (stereo unspecified) -0.0349, NC(=O)[C@@H]1[C@H]2C(=O)O[C@H](c3ccccc3)[C@H](c3ccccc3)N2[C@H](c2ccc(O)cc2)[C@@]12C(=O)Nc1ccc(C#CC3(O)CCCCCC3)cc12 -0.301, CCOC(=O)C[C@H]1[C@H](OC(=O)Cc2ccc3c(c2)OCO3)[C@@H](NC(=O)c2ccc3ccccc3c2)c2cc(OCCCO)ccc2N1C(=O)c1ccccc1 0.005, CN(C)C(=O)[C@]1(Cc2ccccc2N=[N+]=[N-])N=C(c2ccc(OCCCO)cc2)O[C@@H]1c1ccccc1 -2.15, COC(=O)c1c(CC[C@@H](CO)NC(=O)N[C@@H](C)Cn2cc(C3(O)CCCCC3)nn2)oc(C(C)=O)c1C(=O)OC 0.214, O=C1C2C=CC(C(O)c3ccc(F)cc3)N(Nc3ccccc3F)C2C(=O)N1c1ccccc1 (stereo unspecified) 1.53, O=C(c1ccccc1)N1Cc2ccccc2[C@@H]2OC(c3ccc(OCCCO)cc3)=N[C@]2(Cc2ccccc2)C1=O 0.715, C=C(COC)/C(=C/C[C@H](OC(=O)c1ccncc1)c1ccc(OCCO)cc1)c1cnc2ccccc2c1 -0.073, COCCOC(=O)N1C(=O)[C@@]2(c3cc(C#CCNC(N)=O)ccc31)[C@H](C(=O)NC[C@H](O)c1ccccc1)[C@H]1C(=O)O[C@H](c3ccccc3)[C@H](c3ccccc3)N1[C@@H]2c1ccccc1OCCO -0.972, COc1ccc([C@H]2C[C@H]3C(Br)=C[C@@H]2C(=O)[C@]32CO2)cc1 0.357, C=CCOC(=O)[C@@H]1[C@H]2C(=O)O[C@H](c3ccccc3)[C@H](c3ccccc3)N2[C@H](c2ccc(OCCOC(=O)[C@@H]3C[C@@H]4C(=O)N[C@@H](Cc5ccccc5)C(=O)N4[C@@H]3c3ccc(O)cc3)cc2)[C@@]12C(=O)Nc1ccc(I)cc12 -0.526, O=C1OCC=C[C@H]2OC34C=CCN(c5ccc6ccccc6c5)C(=O)[C@H]3N(CCCCCCO)C(=O)[C@@H]4[C@@H]12 (stereo partly specified) -0.0042, [N-]=[N+]=Nc1ccccc1C[C@]1(C(N)=O)N=C(c2ccc(OCCCO)cc2)O[C@H]1c1ccccc1 -0.723, O=C1OCCC/C=C\[C@H]2OC34C=CCN(Cn5nnc6ccccc65)C(=O)[C@H]3N(CCO)C(=O)[C@@H]4C12 (stereo partly specified) -0.713, COc1cc2c(cc1OC)CN(C(=O)[C@H]1[C@@H]3C(=O)O[C@@H](c4ccccc4)[C@@H](c4ccccc4)N3[C@@H](c3ccc(O)cc3)[C@]13C(=O)Nc1ccc(C#CC4=CCCCC4)cc13)CC2 -0.267, Cc1ccc(S[C@]2(C(=O)NCC(C)C)CC(=O)N(Cc3cc(C(F)(F)F)cc(C(F)(F)F)c3)[C@@H]2c2ccc(CO)cc2I)cc1 0.845, CCCC[C@@H]1C[C@H]1[C@@H](NC(=O)c1ccco1)c1ccc(C(=O)OC)cc1 1.58, CC(=O)N1Cc2ccccc2C[C@@]2(COC(c3ccc(OCCCO)cc3)=N2)C1=O -1.42

z-score, active:
O=C1O[C@H](c2ccccc2)[C@H](c2ccccc2)N2[C@H]1[C@@H](C(=O)O)[C@]1(C(=O)Nc3ccc(C#CC4=CCCCC4)cc31)[C@H]2c1ccccc1OCCO 26.1
